In PubChem BioAssay (NCI):
Compounds without any hit were thinned out: in the full panel of roughly 83,000, 20% have a hit.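 Testing used 96-well plates and a 48-hour single-concentration exposure. Example: -40 means 40% of the starting cells died.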 The source made the active and inactive calls. How the source made its calls: active means growth percent below 10; inactive means the rest.

Tests used:
Test in all cases: NCI-60 one-dose screen, 48 h (100 = growth as untreated, 0 = no growth, -100 = all killed)
Conditions in all cases: 10 µM unless noted
NCI-H23 lung = test system: NCI-H23 lung
NCI-H226 lung = test system: NCI-H226 lung
NCI-H322M lung = test system: NCI-H322M lung
HOP-62 NSCLC = test system: HOP-62 NSCLC
NCI-H460 lung = test system: NCI-H460 lung
A549/ATCC NSCLC = test system: A549/ATCC NSCLC
786-0 renal = test system: 786-0 renal
COLO 205 colon = test system: COLO 205 colon

Measured: growth

O=C(Nc1ccc(-n2cc(-c3ccncc3)c(-c3ccc(Cl)c(O)c3)n2)cc1)c1ccc(Cl)c(C(F)(F)F)c1
inactive: NCI-H226 lung 89% | NCI-H322M lung 37.2%
active: NCI-H23 lung -54.4% | HOP-62 NSCLC -66.1% | NCI-H460 lung -74.4% | A549/ATCC NSCLC -30.3% | 786-0 renal -94.1%

COc1ccc(/C=C2\CCCC3=C2N=C2SC=NN2C3c2ccc(OC)c(OC)c2)cc1OC (stereo not given)
inactive: NCI-H23 lung 39.7% | NCI-H226 lung 45.3% | NCI-H322M lung 38.3% | HOP-62 NSCLC 35.3% | NCI-H460 lung 44% | A549/ATCC NSCLC 31.9% | 786-0 renal 70.2% | COLO 205 colon 22.7%

CC(C)CCCCCOC(=O)c1ccccc1SSc1ccccc1C(=O)OCCCCCC(C)C
inactive: NCI-H23 lung 108% | NCI-H226 lung 97.3% | NCI-H322M lung 132% | HOP-62 NSCLC 99.8% | NCI-H460 lung 108% | A549/ATCC NSCLC 99.2% | 786-0 renal 104% | COLO 205 colon 109%

COc1cc(-c2nn(-c3ccc(NC(=O)c4ccc(Cl)c(C(F)(F)F)c4)cc3)cc2-c2ccncc2)ccc1Cl
active: HOP-62 NSCLC 5.59% | 786-0 renal -84.5% | COLO 205 colon -22.4%
inactive: NCI-H23 lung 18.7% | NCI-H226 lung 55.5% | NCI-H322M lung 55.9% | NCI-H460 lung 11.9% | A549/ATCC NSCLC 29%

CC(=O)CC(=O)OC/C=C(/C)CCC=C(C)C
inactive: NCI-H23 lung 103% | NCI-H226 lung 101% | NCI-H322M lung 118% | HOP-62 NSCLC 107% | NCI-H460 lung 109% | A549/ATCC NSCLC 105% | 786-0 renal 104% | COLO 205 colon 109%

CC[C@@H](C)/C=C(C)/C=C/C(=O)c1c(O)c(-c2ccc(OC(=O)[C@@]34CC[C@@](C)(C(=O)O3)C4(C)C)cc2)cn(O)c1=O
inactive: NCI-H23 lung 21.8% | NCI-H226 lung 36.8% | HOP-62 NSCLC 21% | A549/ATCC NSCLC 43.6%
active: NCI-H322M lung -4.05% | NCI-H460 lung -7.48% | 786-0 renal -31.8%

O=C(CCl)NC1c2ccccc2Oc2ccccc21
inactive: NCI-H23 lung 70.4% | NCI-H226 lung 98.1% | NCI-H322M lung 97.9% | HOP-62 NSCLC 75.5% | NCI-H460 lung 64.8% | A549/ATCC NSCLC 71.7% | 786-0 renal 77.2% | COLO 205 colon 103%

CC(=O)Nc1nc(C)c(C(=O)N/N=C/N2CCCCC2)s1
active: HOP-62 NSCLC -100%
inactive: NCI-H23 lung 108% | NCI-H226 lung 103% | NCI-H322M lung 123% | NCI-H460 lung 110% | A549/ATCC NSCLC 104% | 786-0 renal 114% | COLO 205 colon 114%

CCOC1=C(Cl)C(=O)C(OCC)=C(Cl)C1=O
inactive: NCI-H23 lung 107% | NCI-H226 lung 103% | NCI-H322M lung 94.7% | HOP-62 NSCLC 97.6% | NCI-H460 lung 109% | A549/ATCC NSCLC 108% | 786-0 renal 97.9% | COLO 205 colon 104%

O=C(O)CS(=O)c1ccc(Cl)cc1 (stereo not given)
inactive: NCI-H23 lung 106% | NCI-H226 lung 103% | NCI-H322M lung 87.7% | HOP-62 NSCLC 101% | NCI-H460 lung 104% | A549/ATCC NSCLC 103% | 786-0 renal 95.7% | COLO 205 colon 107%

CCCCCCCCCCCCCCCCNC(=S)N/N=C/c1ccc(OC)cc1
inactive: NCI-H23 lung 103% | NCI-H226 lung 98.6% | NCI-H322M lung 108% | HOP-62 NSCLC 117% | NCI-H460 lung 104% | A549/ATCC NSCLC 96.1% | 786-0 renal 95.3% | COLO 205 colon 115%

CC(O)c1cc[cH-]c1.[Fe+2].c1cc[cH-]c1 (stereo not given)
inactive: NCI-H23 lung 102% | NCI-H226 lung 91.2% | NCI-H322M lung 92.6% | HOP-62 NSCLC 99.4% | NCI-H460 lung 114% | A549/ATCC NSCLC 101% | 786-0 renal 97.2% | COLO 205 colon 108%

CC(Br)c1nc2ccccc2cc1C(N)=O (stereo not given)
inactive: NCI-H23 lung 107% | NCI-H226 lung 106% | NCI-H322M lung 99.9% | HOP-62 NSCLC 101% | NCI-H460 lung 102% | A549/ATCC NSCLC 97% | 786-0 renal 103% | COLO 205 colon 110%

C=C(C)C(C(=O)OCC)(C(=O)OCC)C(C)C
inactive: NCI-H23 lung 114% | NCI-H226 lung 109% | NCI-H322M lung 111% | HOP-62 NSCLC 108% | NCI-H460 lung 106% | A549/ATCC NSCLC 96.5% | 786-0 renal 103% | COLO 205 colon 117%

CC(=O)O.[In]
inactive: NCI-H23 lung 103% | NCI-H226 lung 101% | NCI-H322M lung 97.6% | HOP-62 NSCLC 106% | NCI-H460 lung 111% | A549/ATCC NSCLC 99.6% | 786-0 renal 101% | COLO 205 colon 112%

O=C(Nc1ccc(-n2cc(-c3ccncc3)c(-c3ccc(Cl)c(O)c3)n2)cc1)Nc1ccc(Cl)c(C(F)(F)F)c1
inactive: NCI-H226 lung 68.2% | NCI-H322M lung 12%
active: NCI-H23 lung 3.39% | HOP-62 NSCLC -7.48% | NCI-H460 lung -29.3% | A549/ATCC NSCLC 6.06% | 786-0 renal -44.8% | COLO 205 colon -66.5%

CCOC(=O)c1sc(NS(=O)(=O)c2ccccc2)nc1C
inactive: NCI-H23 lung 109% | NCI-H226 lung 106% | NCI-H322M lung 122% | NCI-H460 lung 109% | A549/ATCC NSCLC 103% | 786-0 renal 89.4% | COLO 205 colon 120%
active: HOP-62 NSCLC -99.5%

Oc1ccc(Br)cc1/C=N/NC(=S)NC12CC3CC(CC(C3)C1)C2
active: NCI-H23 lung 1.36% | NCI-H460 lung 2.18% | A549/ATCC NSCLC 8.34%
inactive: NCI-H226 lung 31.5% | NCI-H322M lung 36.5% | HOP-62 NSCLC 16.1% | 786-0 renal 54.8% | COLO 205 colon 68%

Cc1ccccc1-n1c(C)nc2cc(NC(=O)c3ccc(Cl)cc3)ccc2c1=O
inactive: NCI-H23 lung 64.3% | NCI-H226 lung 88.8% | NCI-H322M lung 94.2% | HOP-62 NSCLC 97.4% | NCI-H460 lung 72.4% | A549/ATCC NSCLC 72.2% | 786-0 renal 67.6% | COLO 205 colon 119%

CC1(C)N=C(N)N=C(N)N1c1cccc(CCCCOc2ccccc2)c1
active: NCI-H460 lung 4.82%
inactive: NCI-H23 lung 24% | NCI-H226 lung 43.4% | NCI-H322M lung 35.6% | HOP-62 NSCLC 11.4% | A549/ATCC NSCLC 11.2% | 786-0 renal 21.8% | COLO 205 colon 29.3%

Nc1nc2cc(O)ccc2n2cc3c(F)cccc3c12
active: NCI-H460 lung 2.35%
inactive: NCI-H23 lung 40.9% | NCI-H226 lung 54.8% | NCI-H322M lung 32.5% | HOP-62 NSCLC 24.9% | A549/ATCC NSCLC 22.6% | 786-0 renal 27.6% | COLO 205 colon 55.1%

COC(=O)C(N)CC(C)C (stereo not given)
inactive: NCI-H23 lung 107% | NCI-H226 lung 97.1% | NCI-H322M lung 106% | HOP-62 NSCLC 110% | NCI-H460 lung 108% | A549/ATCC NSCLC 103% | 786-0 renal 96.7% | COLO 205 colon 114%

Cc1ccc(NC(=O)CCl)cc1Cl
inactive: NCI-H23 lung 89.2% | NCI-H226 lung 103% | NCI-H322M lung 97.1% | HOP-62 NSCLC 98.9% | NCI-H460 lung 105% | A549/ATCC NSCLC 106% | 786-0 renal 117% | COLO 205 colon 122%

CN(CCC#N)c1ccc(/C=C(\C#N)c2cccc(C(F)(F)F)c2)cc1
inactive: NCI-H23 lung 66.2% | NCI-H226 lung 65.7% | NCI-H322M lung 86.5% | HOP-62 NSCLC 81.7% | NCI-H460 lung 74% | A549/ATCC NSCLC 36.3% | 786-0 renal 74.9% | COLO 205 colon 49.5%

COC(=O)c1cc(O)c2cc3c(cc2c1-c1cc(OC)c(OC)c(OC)c1)OCO3
active: COLO 205 colon 5.08%
inactive: NCI-H23 lung 49.9% | NCI-H226 lung 50.6% | NCI-H322M lung 59.9% | HOP-62 NSCLC 28% | NCI-H460 lung 14.7% | A549/ATCC NSCLC 45.1% | 786-0 renal 29.6%

O=C1C=C(OCC=C(C(F)(F)F)C(F)(F)F)c2ccccc2C1=O
active: 786-0 renal -19.8%
inactive: NCI-H23 lung 19.1% | NCI-H226 lung 14.7% | NCI-H322M lung 90.5% | HOP-62 NSCLC 66.6% | NCI-H460 lung 59% | A549/ATCC NSCLC 82.9% | COLO 205 colon 52.7%

CC(=O)c1ccc2c(c1)c1ccccc1n2C
inactive: NCI-H23 lung 94.1% | NCI-H226 lung 84.2% | NCI-H322M lung 86.2% | HOP-62 NSCLC 83.2% | NCI-H460 lung 98.5% | A549/ATCC NSCLC 96.9% | 786-0 renal 96.6% | COLO 205 colon 99.8%

CCCCCCCCCCCC(=O)OC(C)C(=O)Nc1ccccc1 (stereo not given)
inactive: NCI-H23 lung 98.9% | NCI-H226 lung 103% | NCI-H322M lung 95.3% | HOP-62 NSCLC 97.4% | NCI-H460 lung 104% | A549/ATCC NSCLC 104% | 786-0 renal 94.7% | COLO 205 colon 102%

O=C(NCCO)C(F)(F)F
inactive: NCI-H23 lung 109% | NCI-H226 lung 111% | NCI-H322M lung 105% | HOP-62 NSCLC 104% | NCI-H460 lung 109% | A549/ATCC NSCLC 98.4% | 786-0 renal 93.9% | COLO 205 colon 110%

COc1ccc(-c2nnc(SCC(=O)Nc3ccc(C(=O)/C=C/c4cc(OC)c(OC)c(OC)c4)cc3)n2-c2ccccc2)cc1OC
active: NCI-H23 lung -66.5% [100 µM] | NCI-H226 lung -15% [100 µM] | HOP-62 NSCLC -31.4% [100 µM] | A549/ATCC NSCLC -28.4% [100 µM] | 786-0 renal -54.9% [100 µM]
inactive: NCI-H322M lung 34.5% [100 µM] | NCI-H460 lung 11% [100 µM] | COLO 205 colon 30.3% [100 µM]

CCC(C)CC(N)O (stereo not given)
inactive: NCI-H23 lung 105% | NCI-H226 lung 98% | NCI-H322M lung 116% | HOP-62 NSCLC 122% | NCI-H460 lung 108% | A549/ATCC NSCLC 106% | 786-0 renal 105% | COLO 205 colon 109%

COC(=O)c1cc(Nc2ccc(O)c3c2C(=O)c2c([N+](=O)[O-])ccc(O)c2C3=O)cc(C(=O)OC)c1
active: NCI-H23 lung -20.3% | NCI-H322M lung -2.32% | A549/ATCC NSCLC -50.2%
inactive: NCI-H226 lung 82.5% | HOP-62 NSCLC 72.8% | NCI-H460 lung 55.7% | 786-0 renal 88.7% | COLO 205 colon 12%

COc1cc(-c2nc(/C=C3/C(=O)Nc4ccccc43)c3ccccn23)cc(OC)c1OC
inactive: NCI-H23 lung 47.7% | NCI-H226 lung 82.5% | NCI-H322M lung 113% | HOP-62 NSCLC 87.4% | NCI-H460 lung 66.4% | A549/ATCC NSCLC 77% | 786-0 renal 71.9% | COLO 205 colon 75.1%

CSc1nc(N)n2nccc2n1
inactive: NCI-H23 lung 107% | NCI-H226 lung 83.9% | NCI-H322M lung 102% | HOP-62 NSCLC 89.6% | NCI-H460 lung 104% | A549/ATCC NSCLC 102% | 786-0 renal 97.2% | COLO 205 colon 105%
